{
  "source": "PubChem BioAssay (NCI)",
  "note": "Compounds without any hit were thinned out: in the full panel of roughly 79,000, 15% have a hit. A number with no mark means an inactive call. Active and inactive are the calls of the source. No stated cut-off is given here; in the data, active means growth inhibition above about 70%; inactive means the rest.",
  "data": [
    {"assay": "NCI Yeast Anticancer Drug Screen. Data for the bub3 strain (AID 167)", "details": "S. cerevisiae bub3 mutant strain, at 50.0 µM, stronger effect = higher value", "how_it_was_run": "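Yeast carrying a defined mutation is treated with each compound, and growth is compared with that of vehicle-exposed cells to give inhibition.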", "units": {"growth inhibition": "%"}, "values": [
      {"smiles": "O=S(Cc1ccccc1)/C(=C/NC(=S)Nc1cc(Cl)ccc1Cl)c1ccccc1", "note": "(stereo unspecified)", "growth inhibition": 5.35},
      {"smiles": "CC(=O)c1cc(O)ccc1O", "growth inhibition": -2.6},
      {"smiles": "Cc1cc(Cc2ccccc2)c(O)c(Cc2ccccc2)c1", "growth inhibition": 12.3},
      {"smiles": "CC(CC(CCC(=O)O)(c1ccccc1)c1ccccc1)N(C)C", "note": "(stereo unspecified)", "growth inhibition": 7.95},
      {"smiles": "COC(c1ccc2c(c1)OCO2)C(C)Br", "note": "(stereo unspecified)", "growth inhibition": -8.9},
      {"smiles": "O=C1Nc2ccccc2/C1=C\\c1ccccc1O", "growth inhibition": 17.4},
      {"smiles": "C=C1SC(=Nc2c(C)cccc2C)N(c2nc(Cl)nc(Cl)n2)C12CCCCC2", "growth inhibition": 10.9},
      {"smiles": "Clc1cccc(Cl)c1CSc1nc2ccccc2n2cccc12", "growth inhibition": -29.9},
      {"smiles": "CCCCCCCCCCCCCCCCCC(=O)NCCNC(=O)CCCCCCCCCCCCCCCCC", "growth inhibition": 1.5},
      {"smiles": "CN1CCN(C(=S)S)CC1", "growth inhibition": 3.5},
      {"smiles": "Cc1c(-c2ccc(C3CCCCC3)cc2)nc2ccc(F)cc2c1C(=O)O", "growth inhibition": 1.8},
      {"smiles": "COc1cc(C(=O)N2CCN(c3ccccc3)CC2)c2ccccc2n1", "growth inhibition": 9.2},
      {"smiles": "CS(=O)(=O)c1ccc(/C=C\\C(=O)O)cc1", "growth inhibition": -3.7},
      {"smiles": "CC(C)Sc1ncnc2nc[nH]c12", "growth inhibition": 18.9},
      {"smiles": "Cc1ccc(O)c(N)c1", "growth inhibition": -9.6},
      {"smiles": "CCOC(=O)c1c[nH][nH]c1=O", "growth inhibition": 7.85},
      {"smiles": "Nc1ccccc1SC1CC(=O)N(c2ccc(Cl)c(Cl)c2)C1=O", "note": "(stereo unspecified)", "growth inhibition": 1.15},
      {"smiles": "CC1CCC(C(C)(C)[N+](C)(C)C)CC1", "note": "(stereo unspecified)", "growth inhibition": 47.2},
      {"smiles": "CCOP(=O)(OCC)/C(=C\\N1C(=O)CC(=O)NC1=S)C(=O)OC", "growth inhibition": -6.45},
      {"smiles": "O=[N+]([O-])c1c(Cl)ncnc1Cl", "growth inhibition": -48.1},
      {"smiles": "CC1CC2C3CCC4=CC(=O)CCC4(C)C3CCC2(C)C1(O)C(=O)CO", "note": "(stereo unspecified)", "growth inhibition": -14.3},
      {"smiles": "COC(=O)c1ccc([N+](=O)[O-])c(C)c1", "growth inhibition": -25.1},
      {"smiles": "Clc1cccc(Cl)c1C1CSc2ccccc2N=C1c1ccccc1", "note": "(stereo unspecified)", "growth inhibition": -0.9},
      {"smiles": "C(=C\\c1ccncc1)/c1ccncc1", "growth inhibition": 7.8},
      {"smiles": "Cc1ccc[n+](CCC(N)=O)c1", "growth inhibition": -16.1},
      {"smiles": "c1ccc(Nc2ccccn2)nc1", "growth inhibition": 3.8},
      {"smiles": "c1ccc(Oc2c3ccccc3nc3ccccc23)cc1", "growth inhibition": -5.7},
      {"smiles": "CCOC(=O)CSCCC#N", "growth inhibition": 1.75},
      {"smiles": "Cc1cccc2ccccc12", "growth inhibition": -3.6},
      {"smiles": "O=C(O)C1CSC(c2ccccc2)N1", "note": "(stereo unspecified)", "growth inhibition": -5.55},
      {"smiles": "Ic1cccs1", "growth inhibition": -4.3},
      {"smiles": "O=C1NCC2CCCC1C2", "note": "(stereo unspecified)", "growth inhibition": -13.4},
      {"smiles": "CCCCOC(=O)c1ccccc1O", "growth inhibition": 0.85},
      {"smiles": "O=S(Cc1ccccc1)/C(=C/NC(=S)Nc1ccccc1)c1ccccc1", "note": "(stereo unspecified)", "growth inhibition": -16.9}
    ]},
    {"assay": "NCI Yeast Anticancer Drug Screen. Data for the mlh1 rad18 strain (AID 175)", "details": "S. cerevisiae mlh1 rad18 strain growth inhibition; at 50.0 µM; stronger effect = higher value", "how_it_was_run": "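In this whole-cell yeast screen, a strain with altered DNA damage repair is challenged with compound, and its growth is measured against matched vehicle-treated controls.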", "values": [
      {"smiles": "O=S(Cc1ccccc1)/C(=C/NC(=S)Nc1cc(Cl)ccc1Cl)c1ccccc1", "note": "(stereo unspecified)", "growth inhibition": "7.1%"},
      {"smiles": "Cc1cc(Cc2ccccc2)c(O)c(Cc2ccccc2)c1", "growth inhibition": "42.7%"},
      {"smiles": "CC(CC(CCC(=O)O)(c1ccccc1)c1ccccc1)N(C)C", "note": "(stereo unspecified)", "growth inhibition": "13.4%"},
      {"smiles": "COC(c1ccc2c(c1)OCO2)C(C)Br", "note": "(stereo unspecified)", "growth inhibition": "6.55%"},
      {"smiles": "O=C1Nc2ccccc2/C1=C\\c1ccccc1O", "growth inhibition": "23.4%"},
      {"smiles": "C=C1SC(=Nc2c(C)cccc2C)N(c2nc(Cl)nc(Cl)n2)C12CCCCC2", "growth inhibition": "14.1%"},
      {"smiles": "CCCCCCCCCCCCCCCCCC(=O)NCCNC(=O)CCCCCCCCCCCCCCCCC", "growth inhibition": "-4.25%"},
      {"smiles": "CN1CCN(C(=S)S)CC1", "growth inhibition": "5.15%"},
      {"smiles": "Cc1c(-c2ccc(C3CCCCC3)cc2)nc2ccc(F)cc2c1C(=O)O", "growth inhibition": "-15.2%"},
      {"smiles": "COc1cc(C(=O)N2CCN(c3ccccc3)CC2)c2ccccc2n1", "growth inhibition": "3.1%"},
      {"smiles": "CS(=O)(=O)c1ccc(/C=C\\C(=O)O)cc1", "growth inhibition": "19.2%"},
      {"smiles": "CC(C)Sc1ncnc2nc[nH]c12", "growth inhibition": "2.5%"},
      {"smiles": "Cc1ccc(O)c(N)c1", "growth inhibition": "0.95%"},
      {"smiles": "CC1CCC(C(C)(C)[N+](C)(C)C)CC1", "note": "(stereo unspecified)", "growth inhibition": "36.4%"},
      {"smiles": "CCOP(=O)(OCC)/C(=C\\N1C(=O)CC(=O)NC1=S)C(=O)OC", "growth inhibition": "-5.55%"},
      {"smiles": "O=[N+]([O-])c1c(Cl)ncnc1Cl", "growth inhibition": "-16.2%"},
      {"smiles": "O=[n+]1ccn([O-])c2ccccc21", "growth inhibition": "20.6%"},
      {"smiles": "CC1CC2C3CCC4=CC(=O)CCC4(C)C3CCC2(C)C1(O)C(=O)CO", "note": "(stereo unspecified)", "growth inhibition": "-0.55%"},
      {"smiles": "COC(=O)c1ccc([N+](=O)[O-])c(C)c1", "growth inhibition": "-27.6%"},
      {"smiles": "Clc1cccc(Cl)c1C1CSc2ccccc2N=C1c1ccccc1", "note": "(stereo unspecified)", "growth inhibition": "3.65%"},
      {"smiles": "C(=C\\c1ccncc1)/c1ccncc1", "growth inhibition": "23.6%"},
      {"smiles": "Cc1ccc[n+](CCC(N)=O)c1", "growth inhibition": "-6.75%"},
      {"smiles": "c1ccc(Nc2ccccn2)nc1", "growth inhibition": "-24.6%"},
      {"smiles": "c1ccc(Oc2c3ccccc3nc3ccccc23)cc1", "growth inhibition": "87.9% (active)"},
      {"smiles": "O=Cc1ccc(F)cc1", "growth inhibition": "-17.4%"},
      {"smiles": "CCOC(=O)CSCCC#N", "growth inhibition": "0.65%"},
      {"smiles": "CC(C)c1ccccc1NC(=O)N1CCC(C(C)C)CC1", "growth inhibition": "-12.7%"},
      {"smiles": "O=C(O)C1CSC(c2ccccc2)N1", "note": "(stereo unspecified)", "growth inhibition": "2.55%"},
      {"smiles": "Ic1cccs1", "growth inhibition": "11.8%"},
      {"smiles": "O=C1NCC2CCCC1C2", "note": "(stereo unspecified)", "growth inhibition": "1.7%"},
      {"smiles": "CCCCOC(=O)c1ccccc1O", "growth inhibition": "20.5%"},
      {"smiles": "O=S(Cc1ccccc1)/C(=C/NC(=S)Nc1ccccc1)c1ccccc1", "note": "(stereo unspecified)", "growth inhibition": "-7.15%"}
    ]}
  ]
}
